Compound activity deposited in PubChem by SRMLSC.
A340 absorber = absorbance at 340 nm; compound absorbance at 340 nm, fold over control; fold change at 10 µM; 65,000 tested, under 10 active;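 active = at 10 µM dose, initial 340 nm absorbance at least 2 fold that of control wells; inactive = change under 2 fold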;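 also: initial absorbance extrapolated from kinetic A340 decline of NADH oxidation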
Spn PMK inh = blocks S. pneumoniae phosphomevalonate kinase; purified PMK, PK/LDH-coupled NADH absorbance 340 nm; hit rate 0.49% among 65,000; inhibition, % at 10 µM; AID 539;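 active = top-ranked compounds by inhibition in the single 10 µM screen, taking a fixed number of the strongest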
NADH coupling = inhibition of NAD/NADH coupling enzymes, library profiling. hit rate 0.02% among 65,000. IC50, µM (titrated, usually from 10 µM). AID 774. coupled PK/LDH NADH assays, four targets;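 active = single-dose screening hits from any of four coupled enzyme assays that gave an IC50 when retested across doses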;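 also: the DPM-DC format reads NADH fluorescence rather than 340 nm absorbance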
Fluor 339 460 = intrinsic fluorescence of library compounds, ex339/em460 – biochemical, MLSMR library, data from DPM-DC assay, artefact control, profiling panel; compound autofluorescence, ex339/em460 nm, NADH buffer; hits give high values; 1 = no-compound wells, NADH background; fluorescence fold increase at 10 µM; hit rate 5.5% among 65,000; AID 709;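 active = at 10 µM, mean starting fluorescence two-fold or more over control wells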;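 also: signal is the first read of a kinetic run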
Spn DPM-DC inh = blocks S. pneumoniae diphosphomevalonate decarboxylase. calls only at 10 µM. purified DPM-DC, PK/LDH coupled NADH fluorescence. hit rate 0.49% among 65,000;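 active = the 320 compounds with the highest percent inhibition in the single-dose primary screen, excluding strongly autofluorescent ones, cut at about 32% in these data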;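 also: kinetic rate of NADH fluorescence loss reporting ADP formed by the decarboxylase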
Spn MK inh = blocks S. pneumoniae mevalonate kinase; purified MK, PK/LDH-coupled NADH absorbance 340 nm; inhibition, % at 10 µM; hit rate 0.48% among 65,000;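 active = ranked among the strongest by inhibition in the single 10 µM screen, a fixed top-ranked set picked for dose follow-up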
Of the large screens only hits and unclear results are named; the others gave an inactive call; [ ] = remark or other dose. This is a sample that favours compounds with a hit; in the whole collection about 6.5% have one here.

O=C(CSc1nnc(C23CC4CC(CC(C4)C2)C3)o1)Nc1ccc(N2CCOCC2)c(Cl)c1	none
O=C(CCn1nnc2ccccc21)Nc1nnc(-c2ccccc2F)s1	none
Fc1cccc(-n2c(-c3ccco3)nc3nc4ccccc4nc32)c1	Fluor 339 460 3.6 (not shown: Spn DPM-DC inh)
CCOC(=O)N1CCN(S(=O)(=O)c2cccc3ccc(C)nc23)CC1	none
NC(=O)c1cnccn1	none
Fc1ccc(-n2c(-c3ccco3)nc3nc4ccccc4nc32)cc1	Fluor 339 460 5.1 (not shown: Spn DPM-DC inh)
O=C(O)c1[nH]c2ccccc2c1NS(=O)(=O)Cc1ccccc1	Fluor 339 460 2.41
c1cc(-c2nc3ccccc3o2)nc(-c2nc3ccccc3o2)c1	none
COc1cccc(N2CCN(c3ncnc4c3[nH]c3ccccc34)CC2C)c1 (stereo not drawn)	none
O=C(c1cc2ccccc2oc1=O)N1CCN(c2ccc(N3CCOCC3)nn2)CC1	none
Cc1csc(NC(=O)CCC(=O)N(CC(=O)NC2CCCC2)Cc2ccco2)n1	none
COC(=O)c1nc(-c2ccccc2)oc1N(C)C	Fluor 339 460 3.8 (not shown: Spn DPM-DC inh)
O=c1cc(-c2ccccc2)[nH]n1-c1nc2ccccc2s1	none
Cc1nnc(SCCn2c(N(C)Cc3ccccc3)nc3c2c(=O)n(C)c(=O)n3C)s1	none
COC(=O)c1ccc(NC(=O)CSc2nnc(CNc3ccc(F)cc3)n2C)cc1	none
O=C(CCn1c(=S)[nH]c2ccccc2c1=O)N1CCN(c2ccccn2)CC1	none
N#Cc1cc2ccc(N3CCOCC3)cc2cc1C#N	Fluor 339 460 2.5 (not shown: Spn DPM-DC inh)
Cc1cc2nc(-c3cccnc3SCC(=O)NCc3ccco3)[nH]c2cc1C	Fluor 339 460 3.7 (not shown: Spn DPM-DC inh)
CCCc1cc(=O)oc2cc(C)c(CN3CCCC3)c(O)c12	none
CC(C)CCn1nnnc1C(c1ccc(F)cc1)N1CCN(C(=O)c2ccco2)CC1 (stereo not drawn)	Spn PMK inh 26.0
Cc1cc(C)c(C#N)c(N2CCCC2)n1	Fluor 339 460 3.6 (not shown: Spn DPM-DC inh)
CC1CCN(S(=O)(=O)c2ccc3[nH]cc(C(=O)NCCN4CCOCC4)c(=O)c3c2)CC1	none (not shown: Spn DPM-DC inh)
CCOC(=O)N1CCN(C(=O)c2ccc3nc4ccsc4c(=O)n3c2)CC1	Fluor 339 460 2.24 (not shown: Spn DPM-DC inh)
COC(=O)CSc1nc(C)c(Oc2ccccc2)c(=O)[nH]1	none
COc1ccc(-n2nc3cc(C)c(NC(=O)C(C)C)cc3n2)cc1	Fluor 339 460 5.11 (not shown: Spn DPM-DC inh)
N#Cc1nc(-c2ccccc2F)oc1NCc1ccccc1	Fluor 339 460 2.1 (not shown: Spn DPM-DC inh)
Cc1cc(C)n2cc(CSC3=NCCS3)nc2n1	Fluor 339 460 4.8 (not shown: Spn DPM-DC inh)
Cc1ccc(CCNC(=O)C2CCC(=O)N2C2CCCC2)cc1 (stereo not drawn)	none
CCn1nc(C(=O)N2CCN(Cc3ccc4c(c3)OCO4)CC2)c2ccccc2c1=O	none
COCCNc1cc(C)c(C#N)c2nc3ccccc3n12	Fluor 339 460 2.33 (not shown: Spn DPM-DC inh)
Cc1cccn2c(=O)c3cc(C(=O)NCc4ccco4)c(=N)n(CCc4ccccc4)c3nc12	Fluor 339 460 3.78 (not shown: Spn DPM-DC inh)
COc1ccc(S(=O)(=O)N2CCCC(C(=O)NCc3ccncc3)C2)cc1 (stereo not drawn)	none
CCn1c(SCC(=O)Nc2nc3ccc(OC)cc3s2)nc2c1c(=O)n(C)c(=O)n2C	none
O=C(Nc1ccccc1)c1ccc2nc(-c3ccco3)c(-c3ccco3)nc2c1	Fluor 339 460 2.6
COC(=O)c1ccc(COC(=O)c2ccc(-n3cnnn3)cc2)o1	none
CC(Sc1ncc(C#N)c(N)n1)C(=O)Nc1ccccc1 (stereo not drawn)	Spn PMK inh 26
COc1ccc(-c2cc3nc4c(c(=O)n3[nH]2)CCC4)cc1	Fluor 339 460 2.1 (not shown: Spn DPM-DC inh)
COc1ccc(-c2nnc(SCC(=O)Nc3ncc(C)s3)n2-c2ccccc2)cc1OC	none
COC(=O)CCN(C(=O)C1C2CC3CC(C2)CC1C3)c1ccccn1 (stereo not drawn)	none
CCOC(=O)CC(=O)CSc1nc(-c2cccnc2)ccc1C#N	Fluor 339 460 2.11 (not shown: Spn DPM-DC inh)
COc1ccc2nc3oc(C(=O)N4CCCCC4)cc3cc2c1	Fluor 339 460 3.42 (not shown: Spn DPM-DC inh)
Cc1ccsc1C1C(C(=O)O)c2ccccc2C(=O)N1C (stereo not drawn)	Spn PMK inh 85.0, Spn DPM-DC inh active, Spn MK inh 53.0
Fc1cccc2sc(Nc3nnc(-c4ccccc4)o3)nc12	Fluor 339 460 4.89 (not shown: Spn DPM-DC inh)
Cc1nc2ccccn2c1/C(O)=C1\C(=O)C(=O)N(CCCN(C)C)C1c1ccc(Cl)cc1 (stereo not drawn)	none
CCn1c(SCc2ccc(OC)cc2)nnc1-c1ccncc1	none
COC(=O)c1cc(OC)c(OC)c(OC)c1N	Fluor 339 460 2.3
Cc1ccccc1N1C(=O)N(c2cccc(C(F)(F)F)c2)C2CS(=O)(=O)CC21 (stereo not drawn)	none
CC1(C)Oc2ccc3ccc(=O)oc3c2-c2cn[nH]c21	none
CCN1C(=O)N(CN2CCOCC2)C2C1N(CN1CCOCC1)C(=O)N2CC (stereo not drawn)	none
Cc1cc(C)n(-c2ccc(C(=O)OCC(=O)c3ccc(Br)s3)cc2)n1	none
COc1ccc(-c2nc(C#N)c(N3CCN(c4ccccc4)CC3)o2)cc1	none
Cc1ccc2oc(=O)c3cc(C(=O)N4CCN(c5ncccn5)CC4)sc3c2c1	Fluor 339 460 2.07 (not shown: Spn DPM-DC inh)
CCOC(=O)c1cnc(-n2nc(C)cc2C)nc1NC1CCCCC1	Fluor 339 460 2
c1ccc(Cn2nnc3c(Nc4ccc5c(c4)OCO5)nc(C4CC4)nc32)cc1	Fluor 339 460 3.7 (not shown: Spn DPM-DC inh)
CNC(=O)C1C2C=CC3(O2)C1C(=O)N(CCOC)C3C(=O)NCc1ccc(OC)cc1 (stereo not drawn)	none
CC(=O)c1ccc(Oc2ncnc3sccc23)c(CN2CCOCC2)c1	Spn PMK inh 25
CCOC(=O)c1c(C2COc3ccccc3O2)csc1NC(=O)c1ccco1 (stereo not drawn)	Fluor 339 460 3.2
COc1ccc(NC(C)=O)cc1NC(=O)CSc1nc2ncccc2[nH]1	none
Cn1cccc1Cc1nnc(SCC(=O)NCc2ccc(F)cc2)n1-c1ccc(F)cc1	Spn MK inh active
CCC(Sc1nccn1C)C(=O)Nc1cccc2ccccc12 (stereo not drawn)	Spn PMK inh 41
Cc1ccc(C2Nc3ccccc3C(=O)N2Cc2ccco2)cc1 (stereo not drawn)	Fluor 339 460 4 (not shown: Spn DPM-DC inh)
CCOCCCNc1ncnc2c1[nH]c1ccccc12	none
Cc1ccc(S(=O)(=O)N2CCN(c3nc(C)c4c(c3C#N)CC(C)(C)OC4)CC2)cc1	none
Cc1noc(C)c1CSc1nnc(-c2ccncc2)n1-c1cccc(Cl)c1C	Spn PMK inh 25.0
CCCn1c(SCc2cc(=O)oc3ccc4ccccc4c23)n[nH]c1=O	Fluor 339 460 2.1 (not shown: Spn DPM-DC inh)
COc1cc2c(C#N)c(N3CCN(c4ccccc4OC)CC3)nc(N)c2c(N)n1	Fluor 339 460 2.4, Spn DPM-DC inh active[fluoresces]
CCc1cc(=O)oc2c(CN3CCN(C)CC3)c(O)c(Cl)cc12	Fluor 339 460 2.5 (not shown: Spn DPM-DC inh)
COc1ccc(-c2cc(C(F)(F)F)nc(N3CCN(c4ccccc4)CC3)n2)cc1OC	none
